Data from PubChem BioAssay AID463173 (ICCB-Longwood Screening Facility, Harvard Medical School, 2010).
About 4,300 (8.3%) of roughly 52,000 compounds were called active. Many of the other results were omitted from the sample, so actives are more common in it than they were. Values without a mark were called inactive. Rule as the data show it: active = survival mostly below about 52% (no sharp cut-off); inactive = mostly above about 56%.

Test system: DeltatarO mutant
Assay: S. aureus survival, RN4220 and DeltatarO strains – OD600, teichoic acid synthesis inhibitors, primary screen (AID 463173)
Conditions: S. aureus RN4220 wild type/DeltatarO growth, OD600, 18 h, active compounds read low, screened at 18.75 µg/mL (by protocol)

| SMILES | survival |
| --- | --- |
| CC(NCc1ccc2c(c1)n(C)c(=O)n2C)c1ccccc1 (stereo not drawn) | 94% |
| COc1ccc(-c2nn(-c3ccc(C)cc3)c3c2cnc2ccc(C)cc23)cc1OC | 76% |
| COc1ccc(/C=C/c2nc(C#N)c(N3CCCCCC3)o2)cc1OC | 45% (active) |
| Cc1ccc2nc(CSc3nnc(NC(=O)COc4ccccc4)s3)cc(=O)n2c1 | 67% |
| Oc1c(C(c2ccc(Cl)cc2)N2CCC3(CC2)OCCO3)sc2nc(-c3ccco3)nn12 (stereo not drawn) | 32% (active) |
| Cc1nn(C)c2c1c(-c1ccccc1)cc(=O)n2Cc1ccccc1Cl | 88% |
| Fc1ccccc1C(NCCc1ccc(Cl)cc1)c1nnc(-c2ccccc2)o1 (stereo not drawn) | -9% (active) |
| Cc1ccc(-c2onc(C)c2C)cc1S(=O)(=O)N1CCc2ccccc21 | 86% |
| CCN1CCN(c2cc(C)c3cc(NC(=O)c4cc(OC)cc(OC)c4)ccc3n2)CC1 | 47% (active) |
| CCCCCOc1ccc(NC(=O)Cn2c(-c3cncs3)nc3ccccc32)cc1 | 86% |
| CCN(CC)CCNC(=O)c1ccc2c(c1)sc1nc(-c3ccc(F)cc3)cn12 | 29% (active) |
| CCNC(=O)CC1C(=O)N(c2ccccc2)C(=O)N1Cc1ccc(F)cc1 (stereo not drawn) | 74% |
| COCCNc1oc(-c2ccc(COc3ccc(OC)cc3)o2)nc1C#N | 79% |
| COc1ccc(CCNC(=O)CCCCn2c(=O)c3ccccc3n(CC(=O)Nc3c(C)cccc3C)c2=O)cc1OC | 115% |
| Cc1ccc(Nc2nc(C)cs2)cc1 | 82% |
| O=C(C1CC1)N1CCc2cc(Br)cc(S(=O)(=O)Nc3ccc(F)c(F)c3)c21 | 110% |
| CCOc1ccccc1N(CC)C(=O)Cn1ncc2c([nH]c3ccccc32)c1=O | 46% (active) |
| CC1CCCCC1NC(=O)CSc1nccc(=O)[nH]1 (stereo not drawn) | 69% |
| COc1ccc(-c2cc(C(=O)Oc3ccc(Br)cc3)c3ccccc3n2)cc1 | 48% |
| CCN1CCN(C(C)C(=O)NCc2ccc(OC)cc2)CC1 (stereo not drawn) | 85% |
| CCc1ccccc1N=C1SCC(=O)N1C | 88% |
| CCn1cc2nc(SCc3cccc(C(F)(F)F)c3)n(Cc3ccc(Cl)cc3)c(=O)c2n1 | 124% |
| COc1ccc(CCC(=O)NCc2ccc3c(c2)CCN3C(=O)c2ccc(C)cc2)cc1 | 75% |
| CCOC(=O)c1c(C)[nH]c(C)c1S(=O)(=O)N(C)CC(=O)N1CCN(c2cccc(C)c2C)CC1 | 84% |

| SMILES | survival |
| --- | --- |
| CCOC(=O)c1c(-c2ccc(OC)cc2)oc2ccc(OCc3ccc(Br)cc3)cc12 | 63% |
| O=C(Nc1cccc(F)c1)C1CCN(S(=O)(=O)c2ccc3[nH]c4c(c3c2)CCCCC4)CC1 | 89% |
| Cc1cc(-n2c(SCC(=O)NCc3ccccc3)nc3ccsc3c2=O)ccc1Cl | 87% |
| Cc1cccc(N2CCN(C(c3ccc(F)cc3)c3nnc(-c4ccccc4)o3)CC2)c1C (stereo not drawn) | 39% (active) |
| COc1ccc(C(=O)/C=C/c2cn(CC(O)CN(CC(C)C)CC(C)C)c3ccccc23)cc1OC (stereo not drawn) | 91% |
| Cc1ccc(O)c(-c2n[nH]c3c2C(c2ccccc2F)N(Cc2ccco2)C3=O)c1 (stereo not drawn) | 8% (active) |
| Cc1nc(C)c(C(=O)N/N=C/c2ccc(O)cc2O)cc1C(=O)N/N=C/c1ccc(O)cc1O | 80% |
| COc1ccc(NC(=O)CC2C(=O)N(c3ccccc3)C(=O)N2CCc2sccc2C)cc1 (stereo not drawn) | 65% |
| Cc1ccccc1Nc1sc(C(=O)c2ccc3c(c2)OCO3)c(N)c1S(=O)(=O)c1ccccc1 | 78% |
| O=C(Nc1ccc(C(=O)OCc2cc(=O)n3c4c(sc3n2)CCCC4)cc1)c1ccc(Cl)cc1 | 92% |
| COc1cccc(CNC(=O)c2ccc(-c3nc(CS(=O)c4ccccc4)c(C)o3)cc2)c1 (stereo not drawn) | 92% |
| CCc1ccc2oc(C(=O)Nc3ccccc3OC)cc(=O)c2c1 | 49% |
| CCC(CC)c1nc2ccccc2c(=O)[nH]1 | 98% |
| CCOc1cc(CNC(=O)C2COc3ccccc3C2)cc(OCC)c1OCC (stereo not drawn) | 69% |
| COc1ccccc1C(=O)Nc1cc(-c2cccc(Br)c2)nn1-c1ccccc1 | 115% |
| Cc1cc(OC(C)C(=O)N2CCN(CCc3ccccn3)CC2)ccc1Cl (stereo not drawn) | 68% |
| Cc1ccc(-n2ncc3c(NCc4ccccc4)ncnc32)cc1Cl | -4% (active) |
| O=C(NCC(c1cccnc1)N1CCc2ccccc21)c1ccc(Cl)cc1 (stereo not drawn) | 52% |
| Cc1ccc(CCNC(=O)c2ccc(CSCc3ccccc3Cl)o2)cc1 | 87% |
| CCN(c1cc(C)cc(C)c1)S(=O)(=O)c1nnc(NC(=O)c2cccs2)s1 | 25% (active) |
| Cc1ccc(Cl)cc1NC(=O)CSC1=Nc2ccccc2C2=NC(Cc3ccccc3)C(=O)N12 (stereo not drawn) | 71% |
| CCOC(=O)c1c(C)[nH]c(CCC(=O)NCc2ccccc2C)c1C | 80% |
| CCCCN(CC)C(=O)C1CCC(CNS(=O)(=O)c2cccc3nsnc23)CC1 (stereo not drawn) | 83% |
| Cc1cccc(N2CCN(C(=O)C3CCN(S(=O)(=O)c4c(C)noc4C)CC3)CC2C)c1 (stereo not drawn) | 100% |

| SMILES | survival |
| --- | --- |
| CCn1cc2nc(SCc3cc(C)ccc3C)n(CCc3ccccc3)c(=O)c2n1 | 67% |
| CCOc1cccc(C(=O)Nc2c(C(=O)c3ccc(OC)cc3)oc3ccccc23)c1 | 28% (active) |
| Cc1ccc2c(CC(=O)Nc3c(C(=O)c4ccc(C)c(F)c4)oc4ccccc34)coc2c1 | 96% |
| CCCCCn1c(CCCNC(=O)c2ccccc2OC)nc2ccccc21 | 53% |
| Cn1c2ccccc2c2c(C(=O)N3CCN(c4ccc(F)cc4)CC3)cn(C3CCCCC3)c(=O)c21 | 132% |
| C=C(C)CSc1nc2sc3c(c2c(=O)n1-c1ccccc1)CC(C(C)C)OC3 (stereo not drawn) | 76% |
| C=C(C)Cn1c(SCC(=O)Nc2cccc(Cl)c2)nc2sc3c(c2c1=O)CCCC3 | 126% |
| CCOCCCNC(=O)c1c(NC(=O)c2nc(SC)ncc2Cl)sc2c1CCCC2 | 64% |
| O=c1c(NCc2ccccc2Cl)nccn1-c1ccccc1 | 17% (active) |
| COc1ccc(OCCn2c(C(C)Oc3ccccc3)nc3ccccc32)cc1 (stereo not drawn) | 48% (active) |
| Cc1cc(N2CCC(C)CC2)nc2ccc(NC(=O)CCC(=O)N3CCN(c4ccccc4F)CC3)cc12 | 52% |
| CCOC(=O)c1c(S(=O)(=O)N2CCCC(C(=O)NCc3cccc(OC)c3)C2)c(C)n(C)c1C (stereo not drawn) | 117% |
| COCCCNC(=O)c1cc(-c2ccc(OC)cc2)nc2n[nH]c(-c3ccc(Cl)cc3)c12 | 73% |
| COc1ccc(NC(=O)c2oc3ccccc3c2NC(=O)C23CC4CC(CC(C4)C2)C3)c(OC)c1 | 67% |
| Cc1noc2ncnc(N3CCN(c4cccc(C(F)(F)F)c4)CC3)c12 | 71% |
| CC(C)COc1ccc(C(=O)Nc2cc(-c3ccccc3)no2)cc1 | 85% |
| Cc1ccc(C(=O)CC2(O)C(=O)N(CCc3ccccc3)c3ccc(Br)cc32)cc1 (stereo not drawn) | 39% |
| CCOC(=O)c1c(C)[nH]c(CCC(=O)NCc2cc(Br)ccc2OC)c1C | 115% |
| CCOC(=O)C1=C(CN2CCN(c3ccccc3F)CC2)NC(=O)NC1c1ccc(OC)cc1 (stereo not drawn) | 70% |
| CCn1c(SCc2ccccc2Cl)nc(=O)c2c(C(=O)OC)cc(C3CC3)nc21 | 77% |
| CC(=O)c1cc2c(cc1N/C(=N/S(=O)(=O)c1ccc(C)cc1)c1ccc(F)cc1)OCO2 | 83% |
| CCN(CC)S(=O)(=O)c1nnc(NC(=O)COc2ccccc2F)s1 | 103% |
| O=C(NCCSc1c[nH]c2ccccc12)c1ccc(Cl)cc1 | 47% (active) |
| Fc1ccccc1N1CCN(c2ncnc3onc(-c4cccc(Cl)c4)c23)CC1 | 53% |

| SMILES | survival |
| --- | --- |
| Cc1ccc(CNS(=O)(=O)c2cc3c(cc2C)NC(=O)CO3)cc1 | 79% |
| COc1ccc(CCNC(=O)c2ccc3c(c2)CCN3S(=O)(=O)c2ccccc2)cc1 | 44% (active) |
| CCCCNC(=O)CC1N=C2c3ccccc3N=C(SCC(=O)NCc3ccccc3Cl)N2C1=O (stereo not drawn) | 72% |
| COc1cccc(CNC(=O)Cn2c(=O)n3nc(-c4cccc(C)c4)nc3c3ccccc32)c1 | 93% |
| CC(=O)c1cccc(NC(=O)c2cnn(-c3cccc(C)c3)c2-n2cccc2)c1 | 99% |
| COc1ccc(C(=O)Nc2c(C(=O)c3ccccc3)oc3ccccc23)cc1 | 72% |
| CSc1cccc(NC(=O)Cn2c(=O)n(Cc3ccccc3)c(=O)c3sc4ccccc4c32)c1 | 91% |
| CCN(c1ccc(Cl)cc1)S(=O)(=O)c1nnc(NC(=O)C(C)C)s1 | 84% |
| O=c1[nH]c2ccc(N=Cc3ccccc3C(F)(F)F)cc2[nH]1 | 71% (active) |
| CCC(Sc1nnc2c3ccccc3n(CC)c2n1)C(=O)Nc1ccc(NC(C)=O)cc1 (stereo not drawn) | 104% |
| COc1ccc(S(=O)(=O)NCCSc2nnnn2-c2ccccc2)cc1OC | 127% |
| COc1ccc(NC(=O)c2cc(S(=O)(=O)N3CCOCC3)cn2C)cc1Cl | 108% |
| COc1ccc(-n2ccnc(NCc3ccc(Cl)cc3)c2=O)cc1 | 8% (active) |
| CCOc1ccc(-c2nn(-c3ccc(F)cc3)c3c2cnc2ccc(F)cc23)cc1 | 81% |
| COCCCNC(=O)C(=O)Nc1c2c(nn1-c1cccc(Cl)c1)CSC2 | 79% |
| COC(=O)CSc1nnc(COc2cccc3ccccc23)o1 | 46% (active) |
| CCc1cccc(CC)c1NC(=O)c1c(C)oc2ccc(O)c(CN3CCOCC3)c12 | 90% |
| Brc1cccc(-c2nnn3c2nc(N2CCCCC2)c2ccccc23)c1 | 62% |
| CCOC(=O)c1ccc(NC(=O)CSc2cc(-c3ccccc3)nc(C)n2)cc1 | 40% (active) |
| COc1ccc(CNC(=O)c2ccc(-c3nc(CSc4ccccc4)c(C)o3)cc2)cc1OC | 78% |
| Cc1cc2c(cc1C)-n1c(-c3ccccc3)c3c(=O)n(C)c(=O)n(C)c3c1C(c1ccco1)N2 (stereo not drawn) | 80% |
